Six1-Eya2 blk – qHTS Assay for Inhibitors of the Six1/Eya2 Interaction | Homeobox protein SIX1 (Homo sapiens) + Protein phosphatase EYA2 (Homo sapiens), … | AlphaScreen GST-Six1/His-Eya2 binding, biochemical; hits give low values | activity change, % (concentration not given with the values) | 0.56% of 360,000 active | AID 651725, 2012; in the data active = activity change below about -65%; inconclusive = mostly about -30% to -63%; note: % is set by controls: 0 for no effect and ±100 for the full control effect
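AlphaScreen luminescence read after one hour at 37 °C in darkness. Pin-transferred compounds met GST-Six1 and His-Eya2 protein (5X stock 250 nM/500 nM) plus glutathione donor and Ni-chelate acceptor beads (5X, 50 ug/mL).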
HP1b binding inh – HTS for Inhibitors of HP1-beta Chromodomain Interactions with Methylated Histone Tails | Potency, µM (doses to about 114 µM), for inactives: top-dose activity change, negative = inhibition, hits mostly inhibitors | 0.56% of 390,000 active | AlphaScreen HP1-beta / biotin-H3K9me3 peptide binding; note: potency is the fitted concentration of half-maximal effect; nearly all actives have a fitted effect of over 70% in size
Target sequence (P83916 whole entry, looked up): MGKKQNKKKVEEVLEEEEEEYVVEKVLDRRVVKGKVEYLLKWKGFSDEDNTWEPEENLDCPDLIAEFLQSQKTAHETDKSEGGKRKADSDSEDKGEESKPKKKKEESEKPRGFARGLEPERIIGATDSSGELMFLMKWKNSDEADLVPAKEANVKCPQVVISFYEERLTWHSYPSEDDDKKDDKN
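Compound inhibition of the preformed complex between 50 nM HP1-beta and 50 nM biotinylated H3K9me3 peptide was read by AlphaScreen. Buffer was PBS pH 7.4 with 0.01% Tween-20. Incubations ran 30 min at room temperature, with 10 ug/mL donor/acceptor beads.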
G9a inh – qHTS Assay for Inhibitors of Histone Lysine Methyltransferase G9a; Potency, µM (doses to about 102 µM), without a hit: at the highest dose activity, negative = inhibition, usual class: inhibitors; 8.8% of 350,000 active; Histone-lysine N-methyltransferase EHMT2 (Homo sapiens), Q96KQ7; G9a H3K9 monomethylation, AlphaScreen, 2 h; AID 504332, 2011; note: potency is the fitted concentration of half-maximal effect; % is set by controls: 0 for no effect and ±100 for the full control effect; nearly all actives have a fitted effect of over 75% in size
Target sequence (Q96KQ7 913-1193 limits assumed): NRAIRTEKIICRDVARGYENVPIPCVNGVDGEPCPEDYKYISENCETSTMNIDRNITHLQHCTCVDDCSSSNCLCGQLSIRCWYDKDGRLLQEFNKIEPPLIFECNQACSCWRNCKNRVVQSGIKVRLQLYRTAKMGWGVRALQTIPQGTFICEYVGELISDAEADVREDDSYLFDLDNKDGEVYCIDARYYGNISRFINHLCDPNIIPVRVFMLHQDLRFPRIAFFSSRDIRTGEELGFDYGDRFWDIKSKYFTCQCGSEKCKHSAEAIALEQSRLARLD
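Compounds were preincubated with 20 nM G9a for 15 min, after which biotinylated H3K9 peptide (500 nM) and SAM (20 uM) started a 2 h room-temperature reaction. Monomethylated product was quantified by antibody-based AlphaScreen chemiluminescence.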
CtBP-E1A inh – qHTS Assay for Inhibitors of the CtBP/E1A Interaction; CtBP / adenovirus E1A interaction (AlphaScreen); AlphaScreen GST-E1A/His-CtBP binding, 1536-well; hits give low values; activity change, % (no concentration beside the values); 0.49% of 340,000 active; in the data active = activity change below about -65%; inconclusive = mostly about -30% to -63%; note: % is set by controls: 0 for no effect and ±100 for the full control effect
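Protein mix (5X: 125 nM each GST-E1A, His-CtBP) was incubated with pinned compound 2 h at 37 deg C in dark, in 50 mM Tris pH 8.0 buffer with 300 mM NaCl. Glutathione donor and nickel acceptor beads followed; AlphaScreen signal read after 1 h.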
BAZ2B block – qHTS Assay for Inhibitors of BAZ2B | Bromodomain adjacent to zinc finger domain protein 2B (Homo sapiens), Q9UIF8 | AlphaScreen BAZ2B-H3K14Ac peptide displacement | Potency, µM (top dose mostly 114 µM), for inactives: at the top dose activity change, negative = inhibition, most hits filed as inhibitors | 4.4% of 360,000 active; note: potency is the fitted concentration of half-maximal effect; % is set by controls: 0 for no effect and ±100 for the full control effect; nearly all actives have a fitted effect of over 60% in size
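In this displacement format the biotinylated H3(5-23) peptide acetylated at Lys14 serves as ligand at 50 nM, with BAZ2B at 50 nM in PBS pH 7.4 containing 0.01% Tween-20. Donor and acceptor beads are 10 ug/mL final.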
JMJD2A Tudor – qHTS Assay for Inhibitors of JMJD2A-Tudor Domain; Lysine-specific demethylase 4A (Homo sapiens), O75164; AlphaScreen JMJD2A-Tudor / H3K4me3 peptide binding; Potency, µM (highest dose often 114 µM), for the others: top-dose activity change, negative = inhibition, hits mostly inhibitors; 4.4% of 390,000 active; AID 504339, 2011; note: potency is the fitted concentration of half-maximal effect; % is set by controls: 0 for no effect and ±100 for the full control effect; nearly all actives have a fitted effect of over 50% in size
* hit, by the source's call; ? = inconclusive; · = no result shown; [ ] = remark or other dose. Hits are enriched below; roughly 10% of the tested compounds scored in any of these assays. Unless noted, calls come from the whole dose curve; as a rule, active = well fitted inhibition curve with a large enough effect; inconclusive = small, poorly fitted or top-dose-only effect; inactive = no such curve, though single readings can be large or run the other way.

SMILES	Six1-Eya2 blk	HP1b binding inh	G9a inh	CtBP-E1A inh	BAZ2B block	JMJD2A Tudor
CSc1ccccc1Sc1cc(C(=O)O)c2ccccc2n1	1	23%	10µM*	2	-1%	3%
CCOC(=O)c1c(-c2ccccc2Cl)csc1NC(=O)c1cc(S(=O)(=O)N2CCOCC2)ccc1C	-7	?	7.9µM*	-13	-27%	-13%
COc1ccc2oc(-c3cccc(NC(=O)c4cc([N+](=O)[O-])ccc4N4CCOCC4)c3)nc2c1	·	-11%	?	·	?	-29%
CC1=C(c2ccc(C(C)C)cc2)S(=O)(=O)N=C1N1CCC(C(=O)NCc2ccco2)CC1	·	-3%	11%[59 µM]	·	-11%	-2%
NC(=S)NN=Cc1nccc2ccccc12	-81*	-6%[57 µM]	·	-94*	·	18µM*
Nc1cc(=O)[nH]c(=S)n1-c1ccccc1	8	10%	?	-6	7%	-19%
COc1ccc(C2CC(C)(c3ccc(OC)cc3)Nc3ccccc3N2)cc1 (centres undefined)	?	?	·	-18	22µM*	?
O=C(CSc1ccc2nnc(-c3ccncc3)n2n1)Nc1nccs1	-1	32%	50µM*	-3	·	-11%
Nc1cc(C(=O)OCC(=O)NCCNC(=O)COC(=O)c2ccc(Cl)c(N)c2)ccc1Cl	-8	-3%	?	-2	1%	-26%
O=[N+]([O-])c1ccc(NN=Cc2ccc(O)cc2)nc1	-23	6%	·	-19	·	-21%
COc1cccc(Cn2c(=O)c(CCc3ccccc3)nc3cnc(OC)nc32)c1	·	·	-21%[12.7 µM]	·	·	·
C#CCOCCOCCOCCNc1nc(N2CCN(C(=O)[C@H](CCCN=C(N)N)n3cc(C(N)[C@@H](C)CC)nn3)CC2)nc(N2CCN(C(=O)[C@H](CCC(=O)O)n3cc([C@@H](N)CO)nn3)CC2)n1 (some centres undefined)	-7	3%	·	-19	·	25µM*
CN(C)S(=O)(=O)c1ccc(NC(=O)Cc2ccc(S(=O)(=O)N3CCOCC3)s2)cc1	-3	17%	56µM*	-19	?	-29%
CCNC(=S)NNC(=O)c1cccnc1	4	23%	25%[59 µM]	6	6%	-22%
CCc1ccc2[nH]c(=O)c(C(c3nnnn3Cc3ccccc3)N3CCOCC3)cc2c1 (centres undefined)	0	35%	-40%	2	1%	8%
CCOCCn1c(SC)nc2c1c(=O)[nH]c(=O)n2C	0	?	?	6	13%	89µM*
O=P(O)(O)C(O)(Cc1cccnc1)P(=O)(O)O	·	·	18µM*	·	·	·
O=C(COc1cccc(C(F)(F)F)c1)N1CCN(c2ccccc2O)CC1	1	8%	-82%[59 µM]	1	?	-17%
O=C(OCC#CCSc1nnc(-c2ccccc2)o1)c1ccc(F)cc1	·	·	·	·	·	79%
CCN(CC)C(=O)CSc1nc(C)cc(-c2cccs2)c1C#N	-2	2%	10µM*	5	-16%	56µM*
CC(=O)Nc1cc(-c2cccc(N)c2)cn2c(-c3ccc(C(C)=O)cc3)cnc12	-14	·	·	-6	·	·
CCOC(=O)CCc1c(C)nc(SCc2ccc(C(=O)O)cc2)c(C#N)c1C	0	43%	25%	-11	2%	-5%
Cc1ccc(CNC(=O)Cn2c(=O)ccc3cc(S(=O)(=O)N4CCC(C)CC4)ccc32)cc1	·	3%[57 µM]	?	·	-24%	-2%
O=C(c1ccco1)N(Cc1cc2ccccc2[nH]c1=O)CC1CCCO1 (centres undefined)	-1	36%	5%	1	-1%	10%
O=C(CN1C(=O)S/C(=C\c2ccc(-c3cc(C(=O)O)ccc3Cl)o2)C1=O)Nc1ccc2c(c1)OCO2	·	·	?	·	8.9µM*	·

Source: PubChem
